# Sampled rows, rich in hits. Any-hit rate of the full collection: about 1.6%.
# TNFa cytotox – HUVEC cytotoxicity counter-screen, TNF alpha stimulated. HUVEC TNFalpha-stimulated, Hoechst cell count, imaging. cell count reduction, % at 2 µM. 93,000 tested, 0.17% active. AID 848;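 active = cell count reduction exceeding the screen mean by over 5 SD, scaled to untreated wells per plate, cut at about 78% in these data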;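 note: cells counted after 24 h of TNF alpha exposure following the 1 h pretreatment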
# INS promoter inh – TRM-6 insulin promoter activity inhibition | AID 1273 | TRM-6 cells (human fetal islet line), insulin promoter-eGFP reporter, imaging; reporter expression induced with tamoxifen | 130,000 tested, 0.9% active | inhibition, % at 2 µM;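 active = inhibition above the mean plus 3 SD, with well images judged a real hit on visual review, cut at about 60% in these data, passing the limit was not always enough; inconclusive = inhibition over the cutoff but images rejected on review; inactive = inhibition not above the cutoff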
# E-sel TNF inh – blocks E-selectin expression induced by TNF alpha; HUVEC TNFa-induced E-selectin immunofluorescence, high content; inhibition, % at 2 µM; AID 1246; 120,000 tested, 0.71% active;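 active = inhibition above the batch mean plus 3 SD, and confirmed as a hit on visual image review, cut at about 43% in these data; inconclusive = passes the inhibition cutoff but fails visual image review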;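 note: 0% = TNF-stimulated DMSO wells and 100% = unstimulated control wells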
# F-actin modifier – modifiers of cytoskeleton assembly | 91,000 tested, 0.18% active | inhibition, % at 2 µM | HUVEC TNFa F-actin phalloidin imaging, high content;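 active = inhibition above the batch mean plus 3 SD and confirmed as a hit by visual image inspection, cut at about 30% in these data, passing the limit was not always enough; inconclusive = above the inhibition threshold but rejected on visual inspection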
# VCAM1 TNFa inh – reduces TNF alpha induced VCAM1 expression in HUVEC. inhibition, % at 2 µM. 95,000 tested, 0.48% active. HUVEC TNFa-induced VCAM-1 immunofluorescence, high-content imaging;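 active = inhibition above the batch mean plus 3 SD, with images confirmed as a hit by eye, cut at about 37% in these data; inconclusive = inhibition above that limit but hit not confirmed in images; inactive = inhibition not above that limit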;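 note: 0% = TNF-stimulated DMSO wells and 100% = unstimulated control wells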
# Phagocyt inh – blocks phagocytosis by macrophages; J774A.1 macrophage IgG-bead phagocytosis, imaging; inhibition, % at 5 µM; 110,000 tested, 0.07% active;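 active = inhibition above the mean of the plate negative controls plus 5 SD, cut at about 13% in these data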;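 note: phagocytic index as fraction of beads internalized from green versus red external bead signal; plate controls were DMSO negative control for no effect and cytochalasin-D positive control for full effect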
# * = called active by the depositor; ? = inconclusive; · = no result given.
SMILES,TNFa cytotox,INS promoter inh,E-sel TNF inh,F-actin modifier,VCAM1 TNFa inh,Phagocyt inh
CC(=O)N[C@@H](Cc1c[nH]c2ccccc12)C(=O)OCC(=O)Nc1ccc(Cl)c(S(=O)(=O)N(C)C)c1,·,·,62*,·,·,·
COc1c(Cl)cc(Cl)cc1C(=O)Nc1ccc(C(=O)O)cc1,·,-69,-6,·,·,-4
COc1cc(CC(=O)Nc2cccc(SC)c2)cc(OC)c1OC,·,75*,·,·,·,·
CCCn1nc(C(=O)OCC(=O)Nc2ncc(Cl)c(C)c2Cl)c2ccccc2c1=O,·,·,8,·,·,-5
COc1cc(/C=N/NC(=O)c2ccncc2)ccc1OC(=O)c1ccc([N+](=O)[O-])cc1,-3,100*,-60,1,1,·
COc1ccc(N(CC(=O)NCc2ccccc2C)S(=O)(=O)c2ccccc2[N+](=O)[O-])c(OC)c1,·,-61,·,·,·,·
O=C1N2CCSC2=NC1(Nc1ccccn1)C(F)(F)F (centres undefined),-18,·,·,24,86*,2
CCCCN(C(=O)NC(=O)Nc1ccccc1C)S(C)(=O)=O,-24,-3,33,17,-7,·
O=C(NCc1ccco1)c1cc2ccc(O)cc2oc1=O,36,92*,-7,-3,-1,0
O=C(O)c1ccc(-c2nc3ccccc3[nH]2)cc1,·,·,-2,·,·,·
COC(=O)C1=C2SC(C)C(=O)N2C(N)=C(C#N)C1c1ccc(OC)c(OC)c1 (centres undefined),-12,82*,·,-37,13,0
Cc1nc(-c2cccnc2)sc1C(=O)Nc1ccc(C(F)(F)F)cc1,18,23,10,23,0,0
CCOc1ccc2[nH]c(C)c(CN3CCOCC3)c(=O)c2c1,-37,-6,·,76*,0,-1
CCOc1ccc(N2CC(C(=O)NCCCN3CCOCC3)CC2=O)cc1 (centres undefined),5,6,50*,-6,14,0
Cc1ccc2oc(=O)n(CCCOc3ccccc3)c2c1,16,·,68*,14,-11,2
O=c1c2ccccc2nc(SCc2ccc([N+](=O)[O-])cc2)n1-c1ccccc1,-18,-37,1,-9,-6,·
COC(=O)c1ccc(C(=O)OC)c(NC(=O)COC(=O)C2CC2C)c1 (centres undefined),-3,-10,-14,13,-7,0
NS(=O)(=O)c1ccc(NC(=O)C2Cc3ccccc3C(=O)O2)cc1 (centres undefined),·,71*,·,·,·,·
O=C1c2ccccc2C(=O)N1CCCN1CCN(CCCN2C(=O)c3ccccc3C2=O)CC1,-5,-380,-4,3,3,·
CN(C)c1nc(Cl)nc(NCCOc2ccccc2)n1,·,66*,7,·,·,-3
CCc1nnc(NC(=O)CSc2nc3cc(OC)c(OC)cc3cc2C)s1,·,-14,5,·,·,·
Cc1c(C#N)c(O)n(C)c(=O)c1N=Nc1ccc(S(N)(=O)=O)cc1,·,65*,·,·,·,·
O=C(CSc1nnc(-c2c[nH]c3ccccc23)o1)c1ccc(-c2ccccc2)cc1,·,·,·,·,·,-4
Cc1nn(C(=O)c2ccco2)c(C)c1Br,4,67*,-1,0,-7,-1
COc1ccc(-c2noc(CCC(N)=O)n2)cc1OC,12,·,80*,12,-13,-1
SMILES,TNFa cytotox,INS promoter inh,E-sel TNF inh,F-actin modifier,VCAM1 TNFa inh,Phagocyt inh
Cc1ccc2nsnc2c1NC(=O)c1cncc(Br)c1,·,·,-1,·,·,·
CCOc1ccc2nc(-c3ccccc3)[nH]c2c1,-45,86*,·,8,-25,4
Cc1ccc(S(=O)(=O)N2CCOCC2)cc1NC(=O)COC(=O)c1cc(=O)c2ccccc2o1,·,46,-4,·,·,-4
CSCCC(NS(=O)(=O)c1ccccc1F)C(=O)NC(C)c1ccccc1 (centres undefined),·,-45,·,·,·,·
CC(C)(C)C(=O)/C(=C\c1ccc([N+](=O)[O-])cc1)n1cncn1,-14,-88,66*,5,13,·
C=CCN1C(=O)C(CC(=O)Nc2ccccc2)N(Cc2ccccn2)C1=S (centres undefined),·,0,-7,·,·,·

# Compound activity (PubChem)
